Laboratory results reported in PubChem BioAssay AID1159580 (chemical genetic matrix, 2015).
About 2,000 (36%) of roughly 5,500 compounds were called active. Roughly 18% stayed inconclusive and do not appear here. The list shows a part of the results. Unmarked numbers belong to inactive results. No stated cut-off is given here; in the data, active means normalized growth mostly below about 0.91 (no sharp cut-off); inconclusive means no clear call, values can overlap the other calls; inactive means mostly above about 0.92.

Assay: chemical genetic growth profiling, strain panel (AID 1159580);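 further: tested at 20 µM; growth read once vehicle control cultures reached saturation at 30 °C; 1 = growth at the plate median or of vehicle wells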
Settings: growth OD

Q: Which normalized growth (S. cerevisiae deletion strains, locus YJR066W, strain TOR1, stronger effect = lower value) does the source give for C[N+]1(C)C2CC(OC(=O)[C@@H](CO)c3ccccc3)CC1C1OC12 (stereo partly drawn) here?
A: 0.976

Q: What about the normalized growth (S. cerevisiae deletion strains, locus YJR075W, strain HOC1, stronger effect = lower value) of the same molecule?
A: 1.01

Q: What about the normalized growth (S. cerevisiae deletion strains, locus YKL009W, strain mrt4, stronger effect = lower value) of the same molecule?
A: 1

Q: What about the normalized growth (S. cerevisiae deletion strains, locus YKL068W, stronger effect = lower value) of the same molecule?
A: 1

Q: What about the normalized growth (S. cerevisiae deletion strains, locus YKL085W, strain MDH1 (second series), stronger effect = lower value) of the same molecule?
A: 1.01

Q: And the normalized growth (S. cerevisiae deletion strains, locus YKL085W, strain MDH1, stronger effect = lower value)?
A: 1.01

Q: And the normalized growth (S. cerevisiae deletion strains, locus YKL160W, strain elf1, stronger effect = lower value)?
A: 0.955

Q: And the normalized growth (S. cerevisiae deletion strains, locus YKL190W, strain CNB1, stronger effect = lower value)?
A: 1.03

Q: And the normalized growth (S. cerevisiae deletion strains, locus YKR001C, strain vps1, stronger effect = lower value)?
A: 1.02

Q: What about the normalized growth (S. cerevisiae deletion strains, locus YKR026C, strain gcn3, stronger effect = lower value) of the same molecule?
A: 0.984

Q: What about the normalized growth (S. cerevisiae deletion strains, locus YKR091W, strain srl3, stronger effect = lower value) of the same molecule?
A: 0.968

Q: What about the normalized growth (S. cerevisiae deletion strains, locus YLL001W, strain dnm1, stronger effect = lower value) of the same molecule?
A: 0.933

Q: What about the normalized growth (S. cerevisiae deletion strains, locus YLL026W, stronger effect = lower value) of the same molecule?
A: 0.985

Q: What about the normalized growth (S. cerevisiae deletion strains, locus YLL041C, strain sdh2, stronger effect = lower value) of the same molecule?
A: 0.984

Q: And the normalized growth (S. cerevisiae deletion strains, locus YLR027C, strain aat2, stronger effect = lower value)?
A: 0.982

Q: And the normalized growth (S. cerevisiae deletion strains, locus YLR039C, strain RIC1, stronger effect = lower value)?
A: 1.02

Q: What about the normalized growth (S. cerevisiae deletion strains, locus YLR058C, strain SHM2, stronger effect = lower value) of the same molecule?
A: 1.02

Q: And the normalized growth (S. cerevisiae deletion strains, locus YLR102C, strain apc9, stronger effect = lower value)?
A: 1.02

Q: And the normalized growth (S. cerevisiae deletion strains, locus YLR113W, strain HOG1, stronger effect = lower value)?
A: 1

Q: What about the normalized growth (S. cerevisiae deletion strains, locus YLR221C, strain rsa3, stronger effect = lower value) of the same molecule?
A: 0.91

Q: And the normalized growth (S. cerevisiae deletion strains, locus YLR258W, strain gsy2, stronger effect = lower value)?
A: 0.969

Q: What about the normalized growth (S. cerevisiae deletion strains, locus YLR262C, strain YPT6 (second series), stronger effect = lower value) of the same molecule?
A: 0.973

Q: And the normalized growth (S. cerevisiae deletion strains, locus YLR262C, strain YPT6, stronger effect = lower value)?
A: 1.06

Q: What about the normalized growth (S. cerevisiae deletion strains, locus YLR268W, strain sec22, stronger effect = lower value) of the same molecule?
A: 1.03

Q: And the normalized growth (S. cerevisiae deletion strains, locus YLR320W, strain mms22, stronger effect = lower value)?
A: 0.94

Q: What about the normalized growth (S. cerevisiae deletion strains, locus YLR330W, strain CHS5, stronger effect = lower value) of the same molecule?
A: 1.02

Q: What about the normalized growth (S. cerevisiae deletion strains, locus YLR342W, strain FKS1 (second series), stronger effect = lower value) of the same molecule?
A: 1.03

Q: What about the normalized growth (S. cerevisiae deletion strains, locus YLR342W, strain FKS1, stronger effect = lower value) of the same molecule?
A: 0.962

Q: What about the normalized growth (S. cerevisiae deletion strains, locus YLR357W, strain rsc2, stronger effect = lower value) of the same molecule?
A: 0.979

Q: And the normalized growth (S. cerevisiae deletion strains, locus YLR370C, strain arc18, stronger effect = lower value)?
A: 0.948

Q: And the normalized growth (S. cerevisiae deletion strains, locus YLR371W, strain rom2, stronger effect = lower value)?
A: 1

Q: And the normalized growth (S. cerevisiae deletion strains, locus YLR384C, strain iki3, stronger effect = lower value)?
A: 0.97

Q: What about the normalized growth (S. cerevisiae deletion strains, locus YLR418C, strain cdc73, stronger effect = lower value) of the same molecule?
A: 1.05

Q: What about the normalized growth (S. cerevisiae deletion strains, locus YML016C, strain PPZ1, stronger effect = lower value) of the same molecule?
A: 1.01

Q: What about the normalized growth (S. cerevisiae deletion strains, locus YML032C, strain rad52, stronger effect = lower value) of the same molecule?
A: 1.01

Q: And the normalized growth (S. cerevisiae deletion strains, locus YML120C, strain ndi1, stronger effect = lower value)?
A: 0.903 (active)

Q: What about the normalized growth (S. cerevisiae deletion strains, locus YML124C, strain tub3, stronger effect = lower value) of the same molecule?
A: 1.03

Q: And the normalized growth (S. cerevisiae deletion strains, locus YMR058W, strain fet3, stronger effect = lower value)?
A: 0.973

Q: What about the normalized growth (S. cerevisiae deletion strains, locus YMR078C, strain ctf18, stronger effect = lower value) of the same molecule?
A: 1.02

Q: And the normalized growth (S. cerevisiae deletion strains, locus YMR125W, strain sto1, stronger effect = lower value)?
A: 0.962

Q: What about the normalized growth (S. cerevisiae deletion strains, locus YMR129W, stronger effect = lower value) of the same molecule?
A: 0.982

Q: What about the normalized growth (S. cerevisiae deletion strains, locus YMR205C, strain PFK2, stronger effect = lower value) of the same molecule?
A: 0.956

Q: What about the normalized growth (S. cerevisiae deletion strains, locus YMR223W, strain ubp8, stronger effect = lower value) of the same molecule?
A: 1.05

Q: And the normalized growth (S. cerevisiae deletion strains, locus YMR231W, strain pep5, stronger effect = lower value)?
A: 0.989

Q: What about the normalized growth (S. cerevisiae deletion strains, locus YMR307W, strain GAS1, stronger effect = lower value) of the same molecule?
A: 1.05

Q: And the normalized growth (S. cerevisiae deletion strains, locus YNL067W, strain RPL9B, stronger effect = lower value)?
A: 1.02

Q: And the normalized growth (S. cerevisiae deletion strains, locus YNL071W, strain lat1, stronger effect = lower value)?
A: 0.978

Q: What about the normalized growth (S. cerevisiae deletion strains, locus YNL183C, strain NPR1, stronger effect = lower value) of the same molecule?
A: 0.957

Q: What about the normalized growth (S. cerevisiae deletion strains, locus YNL209W, strain ssb2, stronger effect = lower value) of the same molecule?
A: 0.959

Q: And the normalized growth (S. cerevisiae deletion strains, locus YNL233W, strain BNI4, stronger effect = lower value)?
A: 1.01

Q: What about the normalized growth (S. cerevisiae deletion strains, locus YNL248C, strain rpa49, stronger effect = lower value) of the same molecule?
A: 0.971

Q: And the normalized growth (S. cerevisiae deletion strains, locus YNL250W, strain rad50, stronger effect = lower value)?
A: 1.02

Q: And the normalized growth (S. cerevisiae deletion strains, locus YNL271C, strain bni1, stronger effect = lower value)?
A: 1.01

Q: And the normalized growth (S. cerevisiae deletion strains, locus YNL298W, strain CLA4, stronger effect = lower value)?
A: 1.02

Q: And the normalized growth (S. cerevisiae deletion strains, locus YNL307C, strain MCK1, stronger effect = lower value)?
A: 1.02

Q: And the normalized growth (S. cerevisiae deletion strains, locus YNL322C, strain KRE1 (second series), stronger effect = lower value)?
A: 0.936

Q: What about the normalized growth (S. cerevisiae deletion strains, locus YNR049C, strain mso1, stronger effect = lower value) of the same molecule?
A: 0.964

Q: And the normalized growth (S. cerevisiae deletion strains, locus YNR052C, strain pop2, stronger effect = lower value)?
A: 1.02

Q: What about the normalized growth (S. cerevisiae deletion strains, locus YOL012C, strain htz1) of the same molecule?
A: 1.54

Q: What about the normalized growth (S. cerevisiae deletion strains, locus YOL147C, strain pex11, stronger effect = lower value) of the same molecule?
A: 1.03

Q: And the normalized growth (S. cerevisiae deletion strains, locus YOR001W, strain rrp6, stronger effect = lower value)?
A: 1.04

Q: What about the normalized growth (S. cerevisiae deletion strains, locus YOR061W, strain CKA2, stronger effect = lower value) of the same molecule?
A: 1.01

Q: What about the normalized growth (S. cerevisiae deletion strains, locus YOR069W, strain VPS5, stronger effect = lower value) of the same molecule?
A: 1.01

Q: What about the normalized growth (S. cerevisiae deletion strains, locus YOR070C, strain gyp1, stronger effect = lower value) of the same molecule?
A: 0.99

Q: What about the normalized growth (S. cerevisiae deletion strains, locus YOR080W, strain dia2, stronger effect = lower value) of the same molecule?
A: 0.952

Q: And the normalized growth (S. cerevisiae deletion strains, locus YOR083W, strain WHI5, stronger effect = lower value)?
A: 0.962

Q: And the normalized growth (S. cerevisiae deletion strains, locus YOR106W, strain vam3, stronger effect = lower value)?
A: 0.933

Q: What about the normalized growth (S. cerevisiae deletion strains, locus YOR136W, strain idh2, stronger effect = lower value) of the same molecule?
A: 1.02

Q: What about the normalized growth (S. cerevisiae deletion strains, locus YOR144C, strain elg1, stronger effect = lower value) of the same molecule?
A: 1.01

Q: And the normalized growth (S. cerevisiae deletion strains, locus YOR184W, strain ser1, stronger effect = lower value)?
A: 1.03

Q: And the normalized growth (S. cerevisiae deletion strains, locus YOR231W, strain MKK1, stronger effect = lower value)?
A: 0.998

Q: What about the normalized growth (S. cerevisiae deletion strains, locus YOR265W, strain rbl2, stronger effect = lower value) of the same molecule?
A: 0.965

Q: And the normalized growth (S. cerevisiae deletion strains, locus YOR270C, strain vph1, stronger effect = lower value)?
A: 0.935

Q: What about the normalized growth (S. cerevisiae deletion strains, locus YOR290C, strain snf2, stronger effect = lower value) of the same molecule?
A: 0.865 (active)

Q: And the normalized growth (S. cerevisiae deletion strains, locus YOR316C, strain cot1, stronger effect = lower value)?
A: 1.02

Q: What about the normalized growth (S. cerevisiae deletion strains, locus YPL051W, strain arl3, stronger effect = lower value) of the same molecule?
A: 0.988

Q: And the normalized growth (S. cerevisiae deletion strains, locus YPL055C, strain LGE1, stronger effect = lower value)?
A: 1.05

Q: And the normalized growth (S. cerevisiae deletion strains, locus YPL078C, strain atp4, stronger effect = lower value)?
A: 0.956

Q: What about the normalized growth (S. cerevisiae deletion strains, locus YPL106C, strain sse1, stronger effect = lower value) of the same molecule?
A: 0.94

Q: What about the normalized growth (S. cerevisiae deletion strains, locus YPL240C, strain hsp82, stronger effect = lower value) of the same molecule?
A: 0.978

Q: What about the normalized growth (S. cerevisiae deletion strains, locus YPL241C, strain CIN2, stronger effect = lower value) of the same molecule?
A: 1.01

Q: What about the normalized growth (S. cerevisiae deletion strains, locus YPL256C, strain CLN2, stronger effect = lower value) of the same molecule?
A: 1.05

Q: And the normalized growth (S. cerevisiae deletion strains, locus YPR119W, strain clb2, stronger effect = lower value)?
A: 1.01

Q: And the normalized growth (S. cerevisiae deletion strains, locus YPR141C, strain kar3, stronger effect = lower value)?
A: 1.01

Q: What about the normalized growth (S. cerevisiae deletion strains, locus YPR163C, strain tif3, stronger effect = lower value) of the same molecule?
A: 1.03

Q: And the normalized growth (S. cerevisiae deletion strains, locus YPR167C, strain met16, stronger effect = lower value)?
A: 1.03

Q: And the normalized growth (S. cerevisiae deletion strains, strain wtn01, stronger effect = lower value)?
A: 1.02

Q: And the normalized growth (S. cerevisiae strains, strain wild type, stronger effect = lower value)?
A: 1.03
